Measured values as given in the supplement of paper PMC3656093.
± gives the standard deviation of the averaged measurements. Over roughly 1,900 compounds, “CD40L-induced NF-kB luciferase activity, plate-corrected, relative to DMSO (0) and IKK inhibitor VII (-100) controls” has its median near 0.032; the lowest 2% begin near -26. The list comes from a sample in which the lowest values are over-represented; it also holds similar structures and randomly drawn compounds.

These molecules were tested on BL2-NFkB-Luc (assay: CD40L-induced NF-kB luciferase activity, plate-corrected, relative to DMSO (0) and IKK inhibitor VII (-100) controls (% normalized activity); higher = more NF-kB reporter activity (less inhibition)). Settings: 9.4 µM; stimulus: tCD40L 64 ng/ml; 4.5 h.
Description: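 BL2 B cells with a stable NF-kB response-element luciferase reporter (BL2-NFkB-Luc), 384-well. Cells were pre-incubated with compound at 9.4 uM for 1 h at 37 C, then stimulated with 64 ng/ml trimerized CD40L for 4.5 h; luciferase was read with Steady-Glo. Signal was normalised per plate in Genedata (median DMSO neutral control = 0, median IKK inhibitor VII at 50 uM = -100) with Assay Median plate-pattern correction; duplicate plates.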

SMILES	CD40L-induced NF-kB luciferase activity
CCOCC(=O)Nc1nc2ccccc2s1	50.7 ± 10
O=C1[C@@H]2CSCN2C(=O)CN1Cc1ccc(F)cc1	-0.473 ± 5.9
C[C@]12C=CC(=O)C=C1CCC1C3CC[C@](O)(C(=O)CO)[C@@]3(C)CC3OC312 (stereo partly drawn)	-7.42 ± 5.5
C[C@H]1C[C@@H]2[C@H]([C@@H](O)C[C@@]3(C)[C@H]2CC[C@]3(O)C(=O)CO)[C@@]2(C)C=CC(=O)C=C12	-35.94 ± 0.26
COc1ccc(NC(=S)N2CCN(CCN3C(=O)c4cccc5cccc(c45)C3=O)CC2)cc1	1.19 ± 0.65
COC(=O)c1ccc(NC(=O)C23CCC(C)(C(=O)O2)C3(C)C)cc1 (stereo not drawn)	-0.16 ± 13
COc1ccc2c3c([nH]c2c1)C1(NCC3)C(=O)Nc2ccccc21 (stereo not drawn)	5.33 ± 6.5
CCn1c(=N)c(C(=O)NC)cc2c(=O)n3cccc(C)c3nc21	0.825 ± 8.5
CCc1cc2c(=O)c(-c3nc4ccccc4n3C)coc2c(CN2CCN(C)CC2)c1O	-3.98 ± 2.5
C[C@]12C[C@H](O)[C@H]3[C@@H](CCC4=CC(=O)CC[C@@]43C)[C@@H]1CC[C@@H]2C(=O)CO	-19.6 ± 8.2
CCCCC(=O)O[C@]1(C(=O)CO)CC[C@H]2[C@@H]3CCC4=CC(=O)CC[C@]4(C)[C@H]3[C@@H](O)C[C@@]21C	-43.1 ± 20
C[C@H]1C[C@H]2[C@@H]3CCC4=CC(=O)C=C[C@]4(C)[C@@]3(Cl)[C@@H](O)C[C@]2(C)[C@@]1(O)C(=O)CO	-25.6 ± 2.2
CC(C)[C@H]1CN(C)CCN1Cc1cn(C)nc1-c1cccc(Cl)c1	2.03 ± 0.42
O=C1[C@@H]2[C@H](Cc3ccc(O)cc3)N[C@]3(C(=O)Nc4ccccc43)[C@@H]2C(=O)N1c1ccc(F)cc1	-2.13 ± 3.5
CCCCC[C@H](O)/C=C/[C@@H]1[C@@H](C/C=C\CCCC(=O)OC)[C@@H](O)C[C@H]1O	-2.47 ± 3.2
COc1ccc(CC(=O)Nc2cccc(C(=O)Nc3ccccc3C(=O)O)c2)cc1OC	-2.42 ± 3.4
COc1ccc2c(CCNC(=O)c3ccc([N+](=O)[O-])cc3)c[nH]c2c1	-3.48 ± 6.8
CC1(C)O[C@@H]2C[C@H]3[C@@H]4CCC5=CC(=O)C=C[C@]5(C)[C@@]4(F)[C@@H](O)C[C@]3(C)[C@]2(C(=O)CO)O1	-31.3 ± 5.1
O=C(/C=C/c1ccco1)Nc1ccccc1C(=O)O	1.64 ± 1.8
Cc1ccc(C(=O)NCCNC(=O)c2ccccc2)cc1	-2.5 ± 3.9
CC(=O)O[C@H]1CC[C@H]2[C@@H]3CCc4cc(O)ccc4[C@H]3CC[C@]12C	-3.39 ± 3.8
O=C1CCCC(=O)C1=Cc1c[nH]c2ccccc12	-7.53 ± 0.79
COC(=O)c1[nH]c2ccc(C)cc2c1NC(=O)CN1CCc2cc(OC)c(OC)cc2C1	-5.22 ± 6.4
O=C(Cc1ccc(Br)cc1)c1ccc(O)cc1O	32.9 ± 18

SMILES	CD40L-induced NF-kB luciferase activity
CCOc1cc(C)cc2oc(=O)cc(-c3ccccc3)c12	3.93 ± 4.9
C=CCOC(=O)C1=C(C)NC(=O)NC1/C=C/c1ccccc1OC (stereo not drawn)	-0.888 ± 0.046
COc1ccc(OCc2cccc(C(=O)NN)c2)cc1	-59.1 ± 2.2
C=C(C)c1nc2cc(OC)c(OC)cc2c(=O)o1	-30.6 ± 9.3
O=C(/C=C/c1ccco1)N1CCN(c2ccccc2)CC1	6.71 ± 0.18
CC(=O)OCC(=O)[C@@]1(OC(C)=O)[C@@H](C)C[C@H]2[C@@H]3C[C@H](F)C4=CC(=O)C=C[C@]4(C)[C@@]3(F)[C@@H](O)C[C@@]21C	-17.3 ± 0.28
Nc1c(C(=O)c2ccccc2)oc2ccccc12	17.3 ± 8.5
COc1cc2cc(C(=O)O)[nH]c2c(OC)c1OC	1.43 ± 0.11
CC(=O)[C@@]1(O)CC[C@H]2[C@@H]3CCC4=CC(=O)CC[C@]4(C)[C@H]3[C@@H](O)C[C@@]21C	-12.9 ± 3.2
c1ccc(Nc2ccccn2)nc1	6.17 ± 1.9
C[C@@H]1C[C@H]2[C@@H]3C[C@H](F)C4=CC(=O)C=C[C@]4(C)[C@@]3(F)[C@@H](O)C[C@]2(C)[C@@]1(O)C(=O)CO	-27.2 ± 0.89
COc1cc(C(=O)OCCn2c(=O)c3c(ncn3CCN(C)C)n(C)c2=O)cc(OC)c1OC	-3 ± 1.3
O=C(CC1(O)C(=O)Nc2ccccc21)c1ccccc1O (stereo not drawn)	1.73 ± 4.3
CC(=O)OC1c2c(ccc3ccc(=O)oc23)OC(C)(C)C1OC(=O)CC(C)C (stereo not drawn)	-3.56 ± 6.5
COc1cc2c(cc1OC)C1(CCCCC1)CN(C)C2	-4.22 ± 0.72
CCCC(=O)O[C@]1(C(=O)CO)CC[C@H]2[C@@H]3CCC4=CC(=O)CC[C@]4(C)[C@H]3[C@@H](O)C[C@@]21C	-31.6 ± 7.7
O=C1CCCCCN1Cc1ccccc1	3.92 ± 5.3
CC1(C)O[C@@H]2C[C@H]3[C@@H]4C[C@H](F)C5=CC(=O)CC[C@]5(C)[C@H]4[C@@H](O)C[C@]3(C)[C@]2(C(=O)CO)O1	-21.3 ± 0.59
C[C@@H]1C[C@H]2[C@@H]3CCC4=CC(=O)C=C[C@]4(C)[C@@]3(F)[C@@H](O)C[C@]2(C)[C@@]1(O)C(=O)COP(=O)(O)O	-2.27 ± 0.67
O=c1c2ccccc2nc2n1-c1ccccc1CCC2	-5.01 ± 3.7
COc1ccc(S(N)(=O)=O)cc1C(N)=O	-2.45 ± 4.3
Nc1cnn(C2OC(CO)C(O)C2O)c(=O)n1 (stereo not drawn)	6.46 ± 4.2
Cc1cccc(N2CCN(C(=S)c3ccccc3)CC2)c1	6.51 ± 2.4
O=C(NC(=S)N1CCCCC1)c1cccnc1	-3.04 ± 2.8
